# Laboratory results as given in the supplement of paper PMC6555819.
# Columns and labels:
# Assay in all cases: PBM binding z-score (relative to random genomic background probes); higher = stronger binding; sequences stand for … in GC…GCGATTGACAGCGTAGAATGAAGG
# [1] = tested on: FXR:RXRa (NR concentration 270 nM, RXRa partner concentration 90 nM)
# How it was run: (§1)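 Custom Agilent 4×180K protein-binding microarrays carried double-stranded probes, each with a 34-nt variable region. These regions held direct-repeat seeds, single-nucleotide variants, half-site ablations and random human genomic background sequences. Ligand-free nuclear receptor dimers were incubated on the arrays for 1 h, antibodies against each partner (one per run) detected binding, and scanned fluorescence was regression-normalized. Binding z-scores take the random background probes as reference.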
# [2] = tested on: LXRa:RXRa (NR concentration 270 nM, RXRa partner concentration 90 nM)
# How it was run: as §1
# [3] = tested on: LXRa homodimer (NR concentration 270 nM)
# How it was run: as §1
# [4] = tested on: LXRb:RXRa (NR concentration 270 nM, RXRa partner concentration 90 nM)
# How it was run: as §1
# [5] = tested on: LXRb homodimer (NR concentration 270 nM)
# How it was run: as §1
# [6] = tested on: PPARa:RXRa (NR concentration 270 nM, RXRa partner concentration 90 nM)
# How it was run: as §1
# [7] = tested on: PPARg:RXRa (NR concentration 180 nM, RXRa partner concentration 90 nM)
# How it was run: as §1
# [8] = tested on: PPARg:RXRa 270nM:90nM, anti-RXR (NR concentration 270 nM, RXRa partner concentration 90 nM)
# How it was run: as §1
# [9] = tested on: PPARg:RXRa 30nM:10nM, anti-RXR (NR concentration 30 nM, RXRa partner concentration 10 nM)
# How it was run: as §1
# [10] = tested on: PPARg:RXRa 90nM:30nM, anti-RXR (NR concentration 90 nM, RXRa partner concentration 30 nM)
# How it was run: as §1
# [11] = tested on: PPARg:RXRa DBDmut IVT, anti-RXR (DBD mutation: RXRa K156A/R161A, NR concentration 270 nM, RXRa partner concentration 90 nM)
# How it was run: as §1
# [12] = tested on: PPARg:RXRa IVT, anti-PPARg (NR concentration 270 nM, RXRa partner concentration 90 nM)
# How it was run: as §1
# [13] = tested on: PPARg DBDmut:RXRa IVT, anti-PPARg (DBD mutation: PPARg1 K132A/R137A, NR concentration 270 nM, RXRa partner concentration 90 nM)
# How it was run: as §1
# [14] = tested on: PPARg DBDmut IVT, anti-PPARg (DBD mutation: PPARg1 K132A/R137A, NR concentration 270 nM)
# How it was run: as §1
# [15] = tested on: PPARg homodimer (NR concentration 180 nM)
# How it was run: as §1
# [16] = tested on: PXR:RXRa (NR concentration 270 nM, RXRa partner concentration 90 nM)
# How it was run: as §1
# [17] = tested on: PXR homodimer (NR concentration 270 nM)
# How it was run: as §1
# [18] = tested on: RARa:RXR (NR concentration 270 nM, RXRa partner concentration 90 nM)
# How it was run: as §1
# [19] = tested on: RARa homodimer (NR concentration 270 nM)
# How it was run: as §1
# [20] = tested on: RARb:RXRa (NR concentration 270 nM, RXRa partner concentration 90 nM)
# How it was run: as §1
Sequence,PBM binding z-score [1],PBM binding z-score [2],PBM binding z-score [3],PBM binding z-score [4],PBM binding z-score [5],PBM binding z-score [6],PBM binding z-score [7],PBM binding z-score [8],PBM binding z-score [9],PBM binding z-score [10],PBM binding z-score [11],PBM binding z-score [12],PBM binding z-score [13],PBM binding z-score [14],PBM binding z-score [15],PBM binding z-score [16],PBM binding z-score [17],PBM binding z-score [18],PBM binding z-score [19],PBM binding z-score [20]
ATATGTAGTTTAAGGGTCATTCAGGTTGGTTCGC,4.61,4.11,2.99,4.07,1.53,5.03,6.25,6.64,5.02,6.74,1.53,3.45,1.66,1.44,3.5,5.01,3.06,4.34,2.87,3.42
CGTCCAAGGTCCAGGTCAGTGAAAGAGACTCGAA,0.579,0.595,0.0341,0.462,-0.914,1.17,0.0886,0.162,-0.651,-0.258,0.342,0.512,-0.921,-0.937,0.811,0.618,-0.111,0.904,0.0146,2.52
ACTAGCGGGCCAAGTTTGGGTCACTCAAACAAAG,0.106,-0.183,-0.598,0.723,-0.855,1.5,-0.111,0.168,-0.66,0.126,0.418,0.997,-0.878,-0.789,0.424,0.722,-0.623,1.51,-1.37,1.64
CCGACTGGGGCAAGCTTACCATAACGCACAGCCA,-0.512,-0.683,-0.49,-0.277,-1.15,0.0607,0.938,0.116,-0.5,-0.274,3.86,2.37,-0.563,-1.13,-0.678,-0.729,-0.611,-0.807,-0.606,0.697
ATCGAAAGGTCGTGAGGTGAATATACAGAAAGGC,5.8,4.42,0.33,3.66,0.583,5.66,4.88,4.97,2,3.71,0.388,2.93,1.73,0.704,2.17,3.53,0.656,4.96,1.14,4.12
TCATATAGGTAAAAGTGAAAGTCGAACGATATGA,0.173,0.399,-0.314,-0.0823,0.0543,1.84,3.25,4.43,4.62,4.68,3.02,2.69,1.14,1.16,0.424,0.212,0.0345,0.234,0.539,0.22
TCGAGTAGGCTACCAATGGGGCATTCAGCTTTCT,-0.523,-0.102,-1.06,-0.127,-1.18,0.0161,-0.358,0.198,1.19,0.625,1.55,0.414,-0.67,-1.72,-1.23,-0.438,-0.888,-0.72,-1.3,-0.208
